# Results: the supplement of paper PMC9135407
# Structures can show the parent of a compound that is named as a salt. Out of some 5,800 compounds screened, about 620 (11%) showed activity.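 Rule for the calls: active = score above a cut-off or among the top three wells of a plate; in these data no inactive exceeds 0.85.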 The sample as a whole holds a higher share of actives than the screen did.
# System: primary human hepatic stellate cells (donor 1)
# Test: scaled lipid accumulation score (0 = DMSO-like, 1 = nortriptyline-like); higher = stronger HSC inactivation (lipid re-accumulation), active = hit call of the paper
# Conditions: 48 h
# [1] = library stock concentration: 10 mM
# [2] = library stock concentration: 1 mM
# [3] = library stock concentration: 3.33 mM
compound,measurement,setting,value
C[N+](C)(C)CCOP(=O)(O)OP(=O)([O-])OC[C@H]1O[C@@H](n2ccc(N)nc2=O)[C@H](O)[C@@H]1O [Cytidine 5'-diphosphocholine sodium salt hydrate],scaled lipid accumulation score,[1],≤ -0.07 (inactive)
C[N+](C)(C)CCOP(=O)(O)OP(=O)([O-])OC[C@H]1O[C@@H](n2ccc(N)nc2=O)[C@H](O)[C@@H]1O [Citicoline],scaled lipid accumulation score,[1],≤ -0.027 (inactive)
CO[C@H]1C=C[C@@]23c4cc5c(cc4CN(C[C@@H]2O)[C@H]3C1)OCO5 [Crinamine],scaled lipid accumulation score,[1],0.74 (inactive)
Cc1ccc(Nc2cc(-c3cccc(N4C(=O)c5ccccc5C4=O)c3)ncn2)cc1NS(C)(=O)=O,scaled lipid accumulation score,library stock concentration: 80 uM,0.083 (inactive)
same,scaled lipid accumulation score,library stock concentration: 400 uM,≤ -0.016 (inactive)
same,scaled lipid accumulation score,library stock concentration: 2 mM,≤ -0.016 (inactive)
same,scaled lipid accumulation score,[1],0.08 (inactive)
CCCCCC(O)/C=C/C1C(O)CC(O)C1CCCCC(CC(=O)O)OC (stereo not drawn) [3-methoxy Prostaglandin F1.alpha.],scaled lipid accumulation score,[2],≤ 0 (inactive)
CCCCCCCCCCCCCCC(=O)N[C@H]1CCOC1=O [N-pentadecanoyl-L-Homoserine lactone],scaled lipid accumulation score,[2],≤ 0 (inactive)
c1ccc2c(c1)CCC[C@H]2Nc1nc2ccccc2[nH]1 [NS8593 hydrochloride],scaled lipid accumulation score,[1],0.362 (inactive)
CCCCNC(=O)NS(=O)(=O)c1ccc(CO)cc1 [4-hydroxy Tolbutamide],scaled lipid accumulation score,[2],0.012 (inactive)
COc1ccc(NS(=O)(=O)c2ccc(I)cc2)cc1N1CCN(C)CC1,scaled lipid accumulation score,[1],0.604 (inactive)
COc1ccc(NS(=O)(=O)c2sc3ccc(Cl)cc3c2C)cc1N1CCNCC1 [listing 1 of 2 here],scaled lipid accumulation score,[1],1.31 (active)
COc1ccc(NS(=O)(=O)c2sc3ccc(Cl)cc3c2C)cc1N1CCNCC1 [listing 2 of 2 here],scaled lipid accumulation score,[3],0.383 (inactive)
CCCCCCCCCCCCCCCCCCCCCC(=O)NCCO [Docosanoyl Ethanolamide],scaled lipid accumulation score,[2],≤ 0 (inactive)
C[C@]12CC[C@@H]3c4ccc(OC(=O)c5ccccc5)cc4CC[C@H]3[C@@H]1CC[C@@H]2O [Estradiol Benzoate],scaled lipid accumulation score,[3],≤ 0 (inactive)
same,scaled lipid accumulation score,[1],0.155 (inactive)
COc1ccc2c(c1)CCC1C2CCC2(C)C(NCCCCCCN3C(=O)C=CC3=O)CCC12 (stereo not drawn),scaled lipid accumulation score,[2],≤ 0 (inactive)
same,scaled lipid accumulation score,[1],0.397 (inactive)
C[C@]12CC[C@@H]3c4ccc(OC(=O)c5ccccc5)cc4CC[C@H]3[C@@H]1CC[C@@H]2O [Estradiol benzoate],scaled lipid accumulation score,library stock concentration: 5.3 mM,≤ 0 (inactive)
COc1ccc2c(c1)CCC1C2CC[C@@]2(C)C1CC[C@@H]2NCCCCCCN1C(=O)CCC1=O (stereo partly drawn),scaled lipid accumulation score,[1],0.875 (active)
CN1c2cc(O)c(N=NC(N)=O)cc2CC1S(=O)(=O)O (stereo not drawn) [Carbazochrome sodium sulfonate (AC-17)],scaled lipid accumulation score,[3],≤ 0 (inactive)
same,scaled lipid accumulation score,[1],≤ 0 (inactive)
